In PubChem BioAssay:
Activity calls are given as the source filed them.

Assay: basal 3T3-L1 adipocyte mitochondrial potential changes, profiling panel, cell-based, JC-1 fluorescence, 3T3-L1 adipocytes, 24 h, 100 nL compound (AID 1168); note: test concentration not given here
Conditions: JC-1 mitochondrial fluorescence, higher = more signal, called active from +8 up or from −8 down

z-score, inactive:
C=C(COC)C(=O)CC[C@H](OC(C)=O)c1ccccc1OCCO 0.862
CCOC(=O)C[C@H]1[C@H](OC(=O)Cc2ccc3c(c2)OCO3)[C@@H](NC(=O)CC(C)C)c2cc(OCCCO)ccc2N1C(=O)c1ccc2ccccc2n1 0.0499
O=C1C[C@@](C(=O)NCC(F)(F)F)(c2ccc([N+](=O)[O-])cc2)[C@@H](c2ccc(CO)cc2I)N1CC12CC3CC(CC(C3)C1)C2 2.16
COc1cc(CO)cc(I)c1O[C@H]1C=C(C(=O)NCCO)C[C@@H](N(CCN2CCOCC2)C(=O)C2CCCO2)[C@@H]1O (stereo not given in full) -0.526
O=C1C2C=CC(C(O)C(c3ccccc3)c3ccccc3)N(Nc3ccccc3F)C2C(=O)N1c1ccccc1 (stereo not given) -1.3
COC(=O)C[C@H]1O[C@]2(C(=O)N(C)c3ccccc32)[C@@H](C)[C@@H]1[Si](C)(C)c1ccccc1 0.611
CC(C)(C)OC(=O)CC[C@]1(C(=O)N2CCOCC2)COC(c2ccc(OCCCO)cc2)=N1 -0.305
C=C(CC1([C@@H](NP(=O)(c2ccccc2)c2ccccc2)[C@H]2C[C@@H]2CCCC)CC1)c1cccc(OC)c1 -0.532
COc1ccc(C(=O)Nc2cccc(CN3C(=O)[C@]4(O[C@H](CC(=O)N(CCO)Cc5ccccc5)[C@@H]([Si](C)(C)c5ccc(OC)cc5)[C@@H]4C)c4ccccc43)c2)cc1 1.3
CC[C@@H](O[Si](C#C[Si](C(C)C)(C(C)C)C(C)C)(C(C)C)C(C)C)c1cn([C@H](CO)Cc2ccccc2)nn1 -0.123
